Paper PMC4552634, “A New Set of Chemical Starting Points with Plasmodium falciparum Transmission-Blocking Potential for Antimalarial Drug Discovery” (PLoS ONE, 2015)
Screen size: about 13,000 compounds; about 3,200 (25%) showed an effect of 50% or more. The list shows a part of the results.

Tested on: P. falciparum stage V gametocytes
Parameters: BacTiter-Glo ATP luminescence viability of purified stage V gametocytes in 384-well plates, per cent inhibition versus DMSO
Settings: 48 h, 5 µM; inhibitor

| Compound | % Inhibition |
| --- | --- |
| COc1cc(F)c2ncc(Cl)c([C@@H](O)CN3CCC(NCc4ccc5c(n4)NC(=O)CO5)CC3)c2c1 [TCMDC-135488] | 20.51% |
| Cc1cccc2[nH]c(-c3ccc(-c4ccc(CN5CCN(CCO)CC5)cc4)s3)nc12 [TCMDC-133027] | 2.277% |
| Cc1cn(CC(=O)Nc2cccc(-c3cccc(-c4nc5c(C)cccc5[nH]4)c3)c2)c(=O)[nH]c1=O [TCMDC-137037] | -3.611% |
| Cc1noc(-c2ccc(N3CCC(C(=O)N4CCN(C(C)C)CC4)CC3)cc2)n1 [TCMDC-136012] | 8.914% |
| Cc1cccc(-c2cc3cc(Nc4ccnc5cc(-c6nccs6)ccc45)ccc3[nH]2)c1 [TCMDC-138348] | -37.38% |
| COc1ccc(NC(=O)NC2CCN(c3ccnc4ccccc34)C2)cc1 (stereo not drawn) [TCMDC-133575] | 3.669% |
| CC(C)Sc1nc(-c2ccccc2)nc2c1COC(C)(C)C2 [TCMDC-125132] | -39.31% |
| Cc1ccc(NC(=O)c2ccc3nccnc3c2)cc1OC1CCN(Cc2ccc(F)cc2)CC1 [TCMDC-133748] | -13.13% |
| Cn1c(-c2ccccc2)cc2c3c(N)nc(N)nc3ccc21 [TCMDC-137985] | 110.7% |
| O=C(N[C@H]1CCN(CCc2ccc(O[C@H]3CCNC3)c(F)c2)C1)c1ccc(Cl)c(Cl)c1 [TCMDC-141067] | 56.15% |
| CN(C)CCCNc1ncnc2c1[nH]c1ccc(F)cc12 [TCMDC-125598] | -5.367% |
| CN(C)CCN(C)Cc1ccc(-c2ccc3c(Nc4ccc(Oc5ccccn5)cc4)ccnc3c2)o1 [TCMDC-138426] | 89.24% |
| CC(C)N1CCN(c2ccc(OCCCCN3CCN(c4cccc(Cl)c4Cl)CC3)c(C(F)(F)F)c2)CC1 [TCMDC-136646] | -6.976% |
| Oc1ccccc1CNCC(O)c1cccc(C(F)(F)F)c1 (stereo not shown) [TCMDC-140303] | 18.18% |
| Cc1cc2nc(-c3ccc(C(=O)NCc4cccc(F)c4)cc3)[nH]c2cc1C [TCMDC-140432] | -28.29% |
| COc1ccc(-c2nc(NC(=O)CS(=O)(=O)c3ccc(OC)cc3)sc2C)cc1 [TCMDC-125152] | -0.7393% |
| CCC(C)c1cnc2nc(N)nc(N)c2c1C (stereo not shown) [TCMDC-137718] | 7.013% |
| O=C(Nc1cccc([N+](=O)[O-])c1)Nc1cccc(C(F)(F)F)c1 [TCMDC-123674] | -87.02% |
| CCC[C@@H]([C@@H](CC(C)C)C(=O)N[C@@H](CCCCNC(=O)c1cccc(OC)c1)C(=O)Nc1nccs1)N(O)C=O [TCMDC-137305] | 57.38% |
| COCCn1c(SC(C)C(=O)Nc2cc(C(F)(F)F)ccc2Cl)nc2ccccc2c1=O (stereo not drawn) [TCMDC-125030] | 60.86% |

| Compound | % Inhibition |
| --- | --- |
| O=C(Nc1cccc(-c2ccc(-c3nc4ccc(C(F)(F)F)cc4[nH]3)cc2)c1)Nc1ccc(Cl)c(Cl)c1 [TCMDC-133274] | -18.31% |
| CCNc1cc(C(=O)N[C@@H](Cc2cc(F)cc(F)c2)[C@H](O)CNCc2cccc(C(F)(F)F)c2)cc(N2CCCCS2(=O)=O)c1 [TCMDC-134678] | -1.763% |
| OCCn1c(CNCCCNc2nc3ccccc3[nH]2)cc2c(Cl)cc(Cl)cc21 [TCMDC-140142] | 2.661% |
| CC(C)CNCc1ccc(-c2cccc(CN(CCN(C)C)C(=O)CCC3CCCC3)c2)cc1 [TCMDC-140553] | 109.4% |
| O=C(CCCCCNC(=O)c1ccc(O)c(-c2ccc(Cl)c(Cl)c2)c1)NCCN1CCOCC1 [TCMDC-140848] | 9.445% |
| O=C(Nc1cccc(-c2ccc(NCCCN3CCCC3)nc2)c1)c1ccccc1 [TCMDC-134145] | 39.43% |
| O=C(Cc1ccc([N+](=O)[O-])cc1)N1CCc2cc3nccc(N4CCN5CCC[C@@H]5C4)c3cc21 [TCMDC-140039] | -19.96% |
| CC(Cc1ccc(NC(=O)c2ccc(CC(C)NCc3ccc(Cl)cc3)cc2)cc1)NCCc1cccc(Cl)c1 (stereo not shown) [TCMDC-139810] | 112.2% |
| CCc1cc(C(=O)c2cccc(C)c2)c(NC(=O)CN2CCN(C(=O)c3ccco3)CC2)s1 [TCMDC-123646] | 4.148% |
| O=S(=O)(Nc1cccc(CCN2CCC(N3CCCCC3)CC2)c1)c1ccc2c(c1)OCCO2 [TCMDC-134067] | 55.86% |
| Cc1ccccc1C1CCN(c2ccc(C(=O)Nc3ccccc3)cn2)CC1 [TCMDC-134584] | 3.597% |
| Clc1ccc(OCc2ccccc2)c(-c2nc(-c3nc4ncc(Br)cc4[nH]3)cs2)c1 [TCMDC-136729] | -65.34% |
| CC(C)CC(NC(=O)c1ccc(F)cc1)C(=O)N[C@H](/C=N/N1CCNC1=O)CC(C)C (stereo partly shown) [TCMDC-136214] | 16.28% |
| CC(=O)Nc1nc(C(=O)Nc2cccc(-c3ccc(-c4nc5ccccc5[nH]4)cc3)c2)cs1 [TCMDC-137127] | 61.93% |
| O=S(=O)(c1ccc(OCc2ccc(Cl)cc2)cc1)c1cc2c(c(-c3ccc(F)cc3)c1)CCN(CC1CC1)CC2 [TCMDC-135736] | 93.21% |
| CCOc1ccc(-c2nc(NC(=O)Cc3cccc(OC)c3)sc2C)cc1 [TCMDC-123618] | -21.09% |
| CN1CCN(c2ccc(Nc3nccc(-c4cnn5ncccc45)n3)cc2Cl)CC1 [TCMDC-138688] | 55.04% |
| Cc1ccccc1N1CCN(c2ccc(C(=O)Nc3ccccc3)cn2)CC1 [TCMDC-134582] | 6.226% |
| COc1nc2c(N3CCN(CCNCc4ccc5c(n4)NC(=O)CO5)CC3)ccnc2cc1F [TCMDC-135208] | -25.48% |
| NC(N)=NC(=O)Nc1cc(Cl)c(Cl)c(Cl)c1 [TCMDC-137465] | -8.846% |
